Source: PubChem BioAssay
Y pestis TopoI – inhibitors of Yersinia pestis topoisomerase I; Y. pestis Topo-I cleavage product accumulation, plate reader; activity, % at 10 µM; 0.064% of 360,000 active; in the data active = activity above about 50%, passing the limit was not always enough
BioA inh – blocks M. tuberculosis BioA enzyme activity; inhibition, % at 9.99 µM; purified M. tuberculosis BioA enzyme, plate reader; 0.096% of 360,000 active; in the data active = inhibition above about 40%
RecA splice inh – Mtb RecA intein splicing inhibition; P9WHJ3; cell-free RecA intein splicing, fluorescence; inhibition, % (concentration not given with the values); 0.75% of 290,000 active; AID 2221; in the data active = inhibition above about 30%;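 note: 0% = vehicle wells and 100% = reference inhibitor control wells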
FadD28 binding – inhibitors of Mycobacterium tuberculosis FadD28 bisubstrate binding. FadD28 bisubstrate probe binding, fluorescence polarization. 0.22% of 360,000 active. inhibition, % at 12.5 µM; in the data active = inhibition above about 8.5%, passing the limit was not always enough
Rv3671c inh – Rv3671c (M. tuberculosis) protease inhibition | 0.048% of 320,000 active | inhibition, % at 5.96 µM; in the data active = inhibition above about 38%;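 note: extracellular domain of Rv3671c used as enzyme; 0% = enzyme with DMSO and 100% = no enzyme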
Mtb UGM inh – Mtb UDP-galactopyranose mutase inhibition; P9WIQ1; purified UGM, fluorescence polarization probe displacement; inhibition, % at 10 µM; 0.06% of 320,000 active; AID 504406; in the data active = inhibition above about 10%, passing the limit was not always enough
Target sequence (P9WIQ1 whole entry, looked up): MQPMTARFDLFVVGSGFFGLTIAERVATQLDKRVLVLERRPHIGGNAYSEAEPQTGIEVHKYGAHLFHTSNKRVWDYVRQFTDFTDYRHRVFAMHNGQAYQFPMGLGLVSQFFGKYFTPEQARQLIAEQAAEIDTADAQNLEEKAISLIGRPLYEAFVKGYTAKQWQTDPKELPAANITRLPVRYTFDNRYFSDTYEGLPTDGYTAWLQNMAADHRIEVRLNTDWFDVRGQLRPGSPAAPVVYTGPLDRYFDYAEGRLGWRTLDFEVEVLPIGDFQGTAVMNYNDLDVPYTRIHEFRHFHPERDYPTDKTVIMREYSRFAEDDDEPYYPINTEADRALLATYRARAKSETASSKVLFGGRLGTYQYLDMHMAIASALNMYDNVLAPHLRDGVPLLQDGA
The depositor's hits bear a star; x = no result given; ! = a repeat was not active. An excerpt weighted towards active compounds, which were near 0.82% of everything screened.

SMILES	Y pestis TopoI	BioA inh	RecA splice inh	FadD28 binding	Rv3671c inh	Mtb UGM inh
Cc1nn(Cc2ccc(F)cc2)c(Cl)c1/C=N/NC(=O)c1ccccc1	14	x	-1	-3	-5	-2
COc1ccc(C2CC(c3cccs3)=NN2C(=O)CSC2=NCCS2)cc1 (centres undefined)	26	1	41*	-4	-5	-1
Cc1c(C(=O)O)cccc1-n1c(C)cc(/C=N/Nc2ccc([N+](=O)[O-])cn2)c1C	-5	x	3	34*	7	-1
O=C(O)COc1ccccc1C=NNc1ccc([N+](=O)[O-])cc1S(=O)(=O)Nc1ccc(Cl)cc1	-10	8	x	16*	-21	3
CC(=O)OCCNc1cc(SC(C)C)c2nonc2c1[N+](=O)[O-]	-1	x	23	1	-1	1
COc1ccc(NC(=O)NS(=O)(=O)c2ccc(C)cc2)cn1	-1	-83	8	0	x	67*
O=C(O)CN1C(=O)/C(=C\c2ccc(OC(=O)c3ccco3)cc2)SC1=S	0	-6	30*	2	-1	-1
Cn1cccc1/C=C1/C(=O)NC(=S)N(Cc2ccc(F)cc2)C1=O	-3	-2	12	44*	17	-1
CC(N)=Nc1ccc([N+](=O)[O-])cc1	-4	-1	1	-4	-2	14*
C[C@H](CO)N1C[C@H](C)[C@H](CN(C)Cc2ccncc2)Oc2ccc(NS(C)(=O)=O)cc2CC1=O	x	-2	x	x	x	x
Cc1ccc(SCc2[nH]nc3c2C2(C(=O)Nc4ccc(F)cc42)C(C#N)=C(N)O3)cc1 (centres undefined)	10	0	x	-7	8	0
COC(=O)c1ccccc1Nc1ccccc1	-8	0	x	-4	-2	3
CCC(=O)Nc1ccc2c(c1)C(=O)N(C)C[C@H](OC)[C@@H](C)CN(Cc1cccc(F)c1)[C@@H](C)CO2	x	-1	x	x	x	x
CN(C)S(=O)(=O)c1cc(NC(=O)CSc2ncc(C(F)(F)F)cc2Cl)ccc1Cl	3	x	10	13*	-39	0
O=C(O)c1cccc(N/N=C/c2cc(Br)cc(Br)c2O)c1	-14	9	-7	28*	23	2
O=C1c2ccccc2C(=O)N1Cc1cccnc1	0	x	-9	-1	5	1
CN(C)C(=O)c1ccc2c(c1[N+](=O)[O-])C(=O)c1ccccc1C2=O	-9	x	55*	-1	-10	2
CC(C)NC(=O)N(C)C[C@H]1Oc2ncc(C#CCc3ccccc3)cc2C(=O)N([C@@H](C)CO)C[C@@H]1C	x	-2	x	x	x	x
COc1ccc(NC(=O)N(C)C[C@@H]2Oc3ccc(NC(=O)Nc4cccc5ccccc45)cc3CC(=O)N([C@@H](C)CO)C[C@H]2C)cc1	x	-2	x	x	x	x
c1ccc(-n2nnnc2SCc2ccccn2)cc1	-1	0	3	-1	-5	0
Cc1ccc2[nH]c3c(c2c1)CN(C(=O)CN1CC(C)OC(C)C1)CC3 (centres undefined)	5	-7	x	-5	4	-2
Cc1noc(NS(=O)(=O)c2ccc(N/C=C\C(=O)c3cccc4ccccc34)cc2)c1C	30	4	2	24*	-1	0
Cc1nnc(SCC(=O)N2c3ccccc3C(C)(c3ccccc3)CC2(C)C)s1 (centres undefined)	59*	x	12	-5	-12	-1
NS(=O)(=O)c1ccc(Nc2nc(-c3ccc(O)cc3)cs2)cc1	-17	7	2	10*	12	3
Cc1ccc(CCNc2ccc3ccccc3c2)cn1	13	x	38*	3	-3	0
SMILES	Y pestis TopoI	BioA inh	RecA splice inh	FadD28 binding	Rv3671c inh	Mtb UGM inh
O=[N+]([O-])c1ccccc1S(=O)(=O)Nc1ccc(S(=O)(=O)Nc2nccs2)cc1	5	-1	1	-1	4	0
O=C1NC2=C(CCc3ccccc32)C(c2ccccc2)N1 (centres undefined)	2	-1	47*	-1	-36	-1
C[C@H](CO)N1C[C@H](C)[C@@H](CN(C)Cc2ccc(C(F)(F)F)cc2)Oc2ccc(N(C)C)cc2CC1=O	x	1	x	x	x	x
COc1ccc(-c2cc(=O)c3ccc(O)cc3o2)cc1OC	-1	-2	x	-1	x	x
Cc1noc(NS(=O)(=O)c2ccc(NC(=O)Nc3ccc(Cl)c(Cl)c3)cc2)c1C	-11	9	20	31*	-31	5
C[C@H]1CN([C@@H](C)CO)C(=O)c2cc(-c3cccc(F)c3)cnc2O[C@@H]1CN(C)Cc1cccc(F)c1	x	-1	x	x	x	x
